High-throughput results: PubChem BioAssay, several laboratories
Anthrax LF prot = anthrax lethal factor protease inhibition | P15917 | multiplex microsphere protease cleavage assay, LF | 360,000 tested, 0.12% active | inhibition, % at 10 µM
Autofluor counter = flagged as autofluorescent in microsphere protease counterscreen; compound autofluorescence counterscreen, microsphere flow cytometry; hits give high values; fluorescence intensity (concentration not given with the values); 360,000 tested, 3.1% active; in the data active means fluorescence intensity above about 16000; inconclusive means no clear call, values can overlap the other calls
BoNT A protease = BoNT A light chain protease inhibition; multiplex microsphere protease substrate cleavage, flow cytometry; 360,000 tested, 0.17% active; inhibition, % at 10 µM
BoNT F protease = blocks Botulinum neurotoxin F light chain protease | 360,000 tested, 0.22% active | Multiplex microsphere protease cleavage assay, flow cytometry | inhibition, % at 10 µM; in the data active means inhibition above about 35%, passing the limit was not always enough; inconclusive means no clear call, values can overlap the other calls
SARS 3CLpro inh = SARS-CoV 3CLpro protease inhibition; P0C6X7; recombinant SARS-CoV 3CLpro, quenched FRET peptide cleavage; 290,000 tested, 0.14% active; inhibition, % at 6 µM; in the data active means inhibition above about 12%
Numbers stand for hits; n = inactive; u = inconclusive; x = not tested or not shown. In the library only some 3.5% were active in any assay of this set; here they are far more common. Unless noted, no stated cut-off is given here; in the data, active means inhibition above about 30%; inconclusive means no clear call, values can overlap the other calls; inactive means below that.

SMILES | Anthrax LF prot | Autofluor counter | BoNT A protease | BoNT F protease | SARS 3CLpro inh
COc1ccc(CN2CCN(c3ccccn3)CC2)c(OC)c1 | n | n | n | n | n
Cc1ccc(C)c(N2CCN(C(=O)CCCn3c(=S)[nH]c4cc5c(cc4c3=O)OCO5)CC2)c1 | n | 17273 | n | n | n
C/C(=N\OC(=O)c1ccc(Cl)cc1)c1nccs1 | n | 24861 | n | n | n
O=C(CSc1nnc(-c2cccnc2)n1CCc1ccccc1)N1CCCCC1 | n | n | n | n | n
O=C(Nc1sc2c(c1C(=O)NCc1cccnc1)CCCC2)c1ccco1 | n | 22004 | n | n | n
CC(=O)Oc1ccc(OC(C)=O)c2c1CC1(C)OC1(C)C2 (centres undefined) | n | n | n | n | x
O=C(CCCn1c(=S)[nH]c2cc3c(cc2c1=O)OCO3)N1CCN(c2ccccc2F)CC1 | n | n | n | n | n
O=C(Nc1cccc(Cl)c1)N1CCSc2cc(Cl)ccc21 | n | 19711 | n | n | n
O=C(COc1ccc(-c2nnc(N3CCCCC3)c3ccccc23)cc1)N1CCCCC1 | n | n | n | n | n
Cc1ccc2nc(NC(=O)COC(=O)c3ccc(Br)o3)sc2c1 | n | n | n | n | n
CCCC(=O)N1CCN(C2=NS(=O)(=O)c3ccccc32)CC1 | n | 23423 | u | n | n
CCOC(=O)c1c(NC(=O)c2ccccc2Cl)sc2c1CCc1ccccc1-2 | n | n | n | n | n
Cc1nnc(NC(=O)C2CCN(c3nnnn3-c3ccccc3)CC2)s1 | n | 21118 | u | n | n
CC(NC(=O)c1ccc(N(C)C)cc1)C(c1cccs1)N1CCN(C)CC1 (centres undefined) | n | n | n | n | n
CCCc1c(O)nc(SCCN(CC)CC)n(C(=O)c2ccccc2)c1=O | n | 23987 | n | n | n
Cc1nc(CC(=O)c2ccc(O)c(C)c2O)cs1 | n | n | n | n | n
COCCN(C(=O)COC(=O)c1cc2ccccc2cc1OC)c1c(N)n(Cc2ccccc2)c(=O)[nH]c1=O | n | u | u | n | x
CCOc1ccc(CNc2ccc(N3CCOCC3)c(C(=O)O)c2)cc1 | n | n | n | n | n
Cc1ccc(CN2C(=O)C(C)Oc3ccc(C)cc32)cc1 (centres undefined) | n | n | n | n | x
O=C(Oc1c(Cl)cc(Cl)c2ccccc12)N1CCCC1 | n | 22642 | n | n | n
CCOc1ccc(CC2NCCc3cc(OCC)c(OCC)cc32)cc1OCC (centres undefined) | n | n | n | n | n
CCCCOc1ccc(-c2nnn(CC(=O)NCCc3c[nH]c4ccccc34)n2)cc1 | n | 23887 | u | n | n
Cc1cc(NCCCn2ccnc2)n2ncc(-c3ccc(Cl)cc3)c2n1 | n | 22244 | u | n | n
CCS(=O)(=O)NC(C)C(c1cccs1)N1CCN(c2ccc(OC)cc2)CC1 (centres undefined) | n | n | n | n | n
COc1ccc(N(CC(=O)Nc2ccc(OC)c(Cl)c2)S(=O)(=O)c2c(C)noc2C)cc1 | n | 20070 | n | n | n
SMILES | Anthrax LF prot | Autofluor counter | BoNT A protease | BoNT F protease | SARS 3CLpro inh
COc1cc(OC)cc(C(=O)N(CN2CCCC2=O)c2ccccc2OC)c1 | n | 18589 | n | n | n
COC(=O)C(C)n1nc(C)n(-c2ccc(C)cc2)c1=O (centres undefined) | n | 22187 | n | n | n
CC(OC(=O)c1cccs1)C(=O)NCC1CCCO1 (centres undefined) | n | n | n | n | n
CC(C)C(=O)Nc1ccccc1Cc1ccccc1 | n | n | n | n | n
COCCn1c(SCC#N)nnc1-c1ccccc1O | n | 20776 | n | n | n
O=c1cc(N2CCCCCC2)[nH]c(=O)n1-c1ccc(Cl)cc1 | n | n | n | n | n
COc1cccc(C(=O)Oc2c(CN3CCOCC3)cc(Cl)c3cccnc23)c1 | n | 22802 | n | n | n
CC1CN(CCCOc2ccccc2[N+](=O)[O-])CC(C)O1 (centres undefined) | n | 23581 | n | n | n
CCCCn1c(N)c(N(Cc2ccccc2OC)C(=O)C2=COCCO2)c(=O)[nH]c1=O | n | u | n | u | x
O=c1cc(Cn2ccnc2)c2cc3c(cc2o1)CCC3 | n | n | n | n | n
O=C(O)c1c(N2CCCCC2)ccc([N+](=O)[O-])c1N1CCCCC1 | n | n | n | n | n
Cc1ccc(C(c2nc3ccccc3[nH]2)n2c(-c3ccccc3)nc3ccccc32)cc1 (centres undefined) | n | n | n | n | x
O=C(CSc1nnc(-c2ccc(Cl)cc2)n1CC1CCCO1)NC1CCS(=O)(=O)C1 (centres undefined) | n | n | n | n | n
CCCC(c1nnnn1CCOC)N(Cc1cc2cc(C)c(C)cc2[nH]c1=O)CC1CCCO1 (centres undefined) | n | 16616 | n | n | n
CCOc1c(Cl)cc(CNCC(C)C)cc1OC | n | 24375 | u | n | n
O=C(c1cnn2c(C(F)(F)F)cc(-c3ccc(Br)cc3)nc12)N1CCOCC1 | n | n | n | n | n
CCOC(=O)c1cc(-c2ccc(C#N)cc2)nc2c1c(C)nn2CCC#N | n | n | n | n | n
COc1ccc(NC(=O)CSc2nnc(-c3ccccc3C)n2C)cc1 | n | 19446 | u | n | n
COC(=O)c1c(NC(=O)C2CCC2)sc(C(=O)N(C)C)c1C | n | 17349 | u | n | n
COc1cccc(C2CC(c3cccs3)=NN2C(=O)CSc2nc3ccccc3s2)c1OC (centres undefined) | n | n | n | n | n
COc1ccc(C(=O)NCS(=O)(=O)c2ccc(C)cc2)cc1 | n | u | u | n | n
COC(=O)Nc1sc2c(c1C(=O)NC1CC1)CCCCCC2 | n | 16545 | n | n | n
CC(=O)C1C(c2ccc3ncccc3c2)NC(=O)NC1(O)C(F)(F)F (centres undefined) | n | 22750 | n | n | n
CCC(=O)Nc1ccc(Oc2ccc3c(c2)C(=O)N(c2ccc(O)cc2)C3=O)cc1 | n | 21982 | u | n | n
COc1ccc(NC(=O)C(C)NS(=O)(=O)c2ccc(NC(C)=O)cc2)cc1Cl (centres undefined) | n | 23479 | n | n | n
SMILES | Anthrax LF prot | Autofluor counter | BoNT A protease | BoNT F protease | SARS 3CLpro inh
O=S(=O)(c1ccc(N2CCN(S(=O)(=O)c3ccccc3)CC2)nc1)N1CCCC1 | n | n | n | n | n
Cc1ccc(C(=O)CSc2nnc(-c3ccccc3)n2-c2ccccc2)o1 | n | 20254 | u | n | n
CC(Sc1ncnc2sc(-c3ccccc3)cc12)C(=O)NCC1CCCO1 (centres undefined) | n | n | n | n | x
COC(=O)[C@H](CCSC)NC(=O)NCc1ccccc1F | n | 22106 | n | n | n
N#CC(C#N)=C1C=C2C=C(N3CCOCC3)CCC2CC1 (centres undefined) | n | 26074 | n | n | n
O=C(NC1CCCC1)C1(c2ccccc2)CCN(S(=O)(=O)c2ccccc2)CC1 | n | 24081 | u | n | n
CN(C)CCCNc1cc(C(C)(C)C)nc2c(-c3ccc(Cl)cc3)cnn12 | n | n | n | n | n
O=C(O)C1CC(=O)N(C2CCCCC2)C1c1ccccc1 (centres undefined) | n | n | n | u | n
O=C(c1ccc(COc2ccccc2[N+](=O)[O-])o1)N1CCCCC1 | n | 19870 | n | n | n
S=c1[nH]nc(C2CC2c2ccc(Cl)cc2)n1-c1ccc(Cl)cc1 (centres undefined) | n | n | n | n | n
COC(=O)Cn1c2ccc(F)cc2c2nc(C)sc21 | n | 22219 | n | n | n
CC(C)NS(=O)(=O)c1ccc(OCC(=O)Nc2ccc(F)cc2F)cc1 | n | 24368 | n | n | n
COC(=O)c1ccc(C(=O)OC)c(NC(=O)COC(=O)c2ccc(OC)c(OC)c2OC)c1 | n | n | n | n | n
